26 compounds from PubChem BioAssay AID504652 (National Center for Advancing Translational Sciences (NCATS), 2011) can be followed below.

“And” between values parts separate entries of the source, which are not always exact repeats. Equal values may be shown once. Among all 360,000 compounds or so, about 11,000 (3.1%) were called active. Cut-off read from the data, not from the text of the source: active = activity change below about -30%; inactive = the rest. Shown is part of a subset that was picked to be rich in actives.
% is set by controls: 0 for no effect and ±100 for the full control effect.

D(1A) dopamine receptor (Homo sapiens), sequence (P21728 whole entry, looked up): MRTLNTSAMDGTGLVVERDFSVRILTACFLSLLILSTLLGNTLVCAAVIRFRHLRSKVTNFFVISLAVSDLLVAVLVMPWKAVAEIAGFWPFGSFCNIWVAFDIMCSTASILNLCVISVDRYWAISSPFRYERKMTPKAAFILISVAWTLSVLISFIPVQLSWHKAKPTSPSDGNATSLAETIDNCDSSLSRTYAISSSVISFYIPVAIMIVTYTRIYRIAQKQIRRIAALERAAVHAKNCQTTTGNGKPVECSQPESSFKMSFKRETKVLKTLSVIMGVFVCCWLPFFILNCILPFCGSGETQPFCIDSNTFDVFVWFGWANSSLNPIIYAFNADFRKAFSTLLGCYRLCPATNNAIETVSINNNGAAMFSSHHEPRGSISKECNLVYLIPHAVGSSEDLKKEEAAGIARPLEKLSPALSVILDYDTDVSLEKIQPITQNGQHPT

The target of the experiment is D(1A) dopamine receptor (Homo sapiens) (UniProt P21728). Kind of experiment: Antagonist of Human D 1 Dopamine Receptor: qHTS. The settings on record: HEK293 TREx D1 cells, calcium flux, dopamine EC80; at 10 µM; stronger effect = lower value. Summed up:
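Compound effects on dopamine-evoked calcium signalling were measured in tetracycline-induced HEK293 Trex D1 cells. Dopamine at EC80 followed a 180 s compound pre-read, and fluorescence was tracked kinetically for 180 s more.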
A general note: Quantitative high-throughput screening tests each substance at several concentrations.
Consider `COc1ccccc1C(=O)Nc1c(C(=O)Nc2ccc(C)cc2)oc2ccccc12`, for which the activity change, negative = inhibition is 2.57% (inactive).

`N#Cc1ccc(-c2cccs2)nc1SCc1ccc(Br)cc1`: the activity change, negative = inhibition is -3.69% (inactive).

With `COc1ccc(NS(=O)(=O)c2ccc(NC(=S)NC(=O)CC(C)C)cc2)cc1`, the activity change, negative = inhibition was -6.91% (inactive).

For `Cc1ccccc1-c1nc2cc(NC(=O)c3cccc(OCCC(C)C)c3)ccc2o1`, the activity change, negative = inhibition is 0.754% (inactive).

For the compound `Cc1ccc2[nH]cc(CCNC(=O)c3ccc([N+](=O)[O-])cc3)c2c1`, the activity change, negative = inhibition is -29.3% (inactive).

In the case of `COc1ccc(S(=O)(=O)n2cnc3ccccc32)c(C)c1`, the activity change, negative = inhibition is -34% (active).

In the case of `Cc1ccc(C)c(NC(=O)Cn2ccn(-c3ccc(F)cc3)c(=O)c2=O)c1`, the activity change, negative = inhibition is -20% (inactive).

On to `O=S(=O)(c1ccc(Br)cc1)c1nnn2c1nc(N1CCOCC1)c1sccc12`, for which the activity change, negative = inhibition is 0.25% (inactive).

`COc1ccc(NC(=O)c2c(C)oc3c2CCCC3)cc1`: the activity change, negative = inhibition was -45.1% (active).

Consider `CCOc1ccccc1C(=O)Nc1ccc2c(c1)N(C)C(=O)c1ccccc1S2`, for which the activity change, negative = inhibition is -16.7% (inactive).

In the case of `Cc1cc(NC(=O)Nc2ccc(Cl)cc2)n(-c2ccccc2)n1`, the activity change, negative = inhibition is -15.2% (inactive).

Regarding `Cc1ccc2[nH]c(=O)c(CN(CC3COCCO3)C(=O)Nc3ccccc3C)cc2c1` (stereo unspecified), the activity change, negative = inhibition is -8.28% (inactive).

For the compound `CN(Cc1ccccc1)c1ccc(-c2nc(-c3ccccc3)no2)cc1[N+](=O)[O-]`, the activity change, negative = inhibition is -53.5% (active).

`Cc1ccc(C)c(N2CCN(C(=O)C3CCC(CNS(=O)(=O)c4cccs4)CC3)CC2)c1` (stereo unspecified): the activity change, negative = inhibition was 16.1% (inactive).

For `CCOc1ccccc1NC(=O)CCN1CCN(S(=O)(=O)c2ccc(OC)cc2)CC1`, the activity change, negative = inhibition is -3.32% (inactive).

In the case of `CC(C)c1ccc2c(c1)c(SC(C)(C)C)c(CC(C)(C)C(=O)O)n2Cc1ccc(Cl)cc1`, the activity change, negative = inhibition is -36.5% (active) and -38.2% (active).

With `CCOC(=O)c1ccc(NC(=O)CCn2cnnn2)cc1`, the activity change, negative = inhibition is 14.2% (inactive).

`Cc1ccc2ncc(C(=O)Nc3ccc(OC(F)(F)F)cc3)c(=O)n2c1`: the activity change, negative = inhibition was 0.312% (inactive).

For the compound `O=C(NCc1ccccc1)c1ccc(CNc2c(N3CCCC3)c(=O)c2=O)cc1`, the activity change, negative = inhibition was -9.38% (inactive).

With `O=C(Nc1nnc(S(=O)(=O)N2CCCc3ccccc32)s1)c1cccc(F)c1`, the activity change, negative = inhibition was -7.22% (inactive).

As for `CCc1ccc(NC(=O)c2cc(S(=O)(=O)NC3CCCCCC3)ccc2F)cc1`, the activity change, negative = inhibition is 1.8% (inactive).

Regarding `CN1c2ccc(Cl)cc2-c2nc(SCC(=O)Nc3cc(F)ccc3F)ncc2S1(=O)=O`, the activity change, negative = inhibition is 24.7% (inactive).

On to `CN(C)S(=O)(=O)N1CCC(Oc2cccc(C(=O)NCCCC3CCCC3)c2)CC1`, for which the activity change, negative = inhibition was -36.8% (active).

Take `CCCOc1ccc(C2c3c(-c4ccccc4O)n[nH]c3C(=O)N2Cc2cccnc2)cc1` (stereo unspecified): the activity change, negative = inhibition is 27.7% (inactive).

Take `CC(=O)Nc1cc(C(=O)NCc2ccc(F)cc2Cl)ccc1Sc1ccc(Cl)cc1`: the activity change, negative = inhibition was 9.87% (inactive).

Turning to `COC(=O)[C@]1(C)N[C@H](c2ccc(-c3ccc(Cl)c(Cl)c3)cc2)[C@@H]2C(=O)N(C)C(=O)[C@@H]21`, the activity change, negative = inhibition is -31.4% (active).
